Screening data from PubChem BioAssay.
Shown are actives, neighbours in structure and some others; about 27% of the full set was active somewhere.
EphB4 antag = blocks human EphB4 binding to ephrin-B2; P54760; EphB4 LBD / TNYL-RAW-Alexa532 peptide, fluorescence polarization; 97,000 tested, 0.15% active; AID 720; inhibition, % at 7 µM;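 active means inhibition above the screen-wide mean inhibition plus 3 SD, cut at about 15% in these data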;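 further: 0% = DMSO wells and 100% = excess unlabeled TNYL-RAW peptide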
Target sequence (P54760 whole entry, looked up, the tested form may be a part): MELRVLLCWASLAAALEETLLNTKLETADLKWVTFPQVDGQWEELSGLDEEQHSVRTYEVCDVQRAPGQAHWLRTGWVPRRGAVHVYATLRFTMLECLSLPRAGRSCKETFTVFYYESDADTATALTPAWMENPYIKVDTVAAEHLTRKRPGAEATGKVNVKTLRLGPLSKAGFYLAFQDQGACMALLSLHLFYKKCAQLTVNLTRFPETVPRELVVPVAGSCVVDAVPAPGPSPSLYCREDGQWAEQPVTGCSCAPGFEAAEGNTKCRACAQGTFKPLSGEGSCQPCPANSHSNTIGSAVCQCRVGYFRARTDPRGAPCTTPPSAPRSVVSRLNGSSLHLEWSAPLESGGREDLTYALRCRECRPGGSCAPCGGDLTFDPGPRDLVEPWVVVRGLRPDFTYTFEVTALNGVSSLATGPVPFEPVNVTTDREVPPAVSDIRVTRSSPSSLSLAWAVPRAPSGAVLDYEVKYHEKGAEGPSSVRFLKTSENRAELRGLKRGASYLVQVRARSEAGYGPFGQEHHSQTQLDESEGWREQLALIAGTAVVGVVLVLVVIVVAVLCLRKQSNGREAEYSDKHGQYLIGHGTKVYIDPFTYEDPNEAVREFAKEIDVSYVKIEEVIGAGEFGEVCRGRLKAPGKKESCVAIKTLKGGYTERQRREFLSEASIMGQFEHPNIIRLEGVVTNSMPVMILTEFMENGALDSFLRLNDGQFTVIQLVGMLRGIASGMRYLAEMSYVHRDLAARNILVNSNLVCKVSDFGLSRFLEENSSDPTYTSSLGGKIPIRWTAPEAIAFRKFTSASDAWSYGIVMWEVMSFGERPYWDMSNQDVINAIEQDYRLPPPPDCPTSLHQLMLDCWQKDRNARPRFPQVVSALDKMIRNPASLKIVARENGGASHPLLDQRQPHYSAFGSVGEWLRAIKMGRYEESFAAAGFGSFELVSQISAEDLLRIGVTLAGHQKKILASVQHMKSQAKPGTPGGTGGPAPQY
CYP2C19 inhib = human CYP2C19 inhibition; P33261; CYP2C19 Supersomes, luciferin-H EGE luminescence, 30 min; inhibition, % at 5 µM; 96,000 tested, 21% active; AID 778;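 active means CYP2C19 inhibition above a set limit at 5 µM in the primary screen, cut at about 50% in these data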;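 further: plate controls were negative control wells for no effect and 2.5 mM tranylcypromine positive control for full effect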
CYP2C19 act = cytochrome P450 2C19 (human) activation; P33261; recombinant CYP2C19, luciferin-H EGE luminescence; stronger effect = higher value; 0 = fully inhibited enzyme, 1 = untreated enzyme; activation factor at 5 µM; 96,000 tested, under 10 active; AID 1025;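 active means activation factor of at least 2 at 5 µM in the primary screen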;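 further: 0 = wells with 2.5 mM tranylcypromine and 1 = vehicle-only wells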
CYP2C9 inh = inhibitors of human CYP2C9; CYP2C9 Supersomes, luciferin-H conversion, luminescence; 96,000 tested, 20% active; inhibition, % at 5 µM;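 active means blocking of liver enzyme CYP2C9 beyond about 50% at 5 µM, limit read from the data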
CYP2C9 act = increases human cytochrome P450 2C9 activity; activation factor at 5 µM; 96,000 tested, 1.4% active; recombinant CYP2C9, luciferin-H conversion, luminescence; stronger effect = higher value; factor 1 = untreated enzyme, 0 = blocked; AID 1024;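 active means activation factor of 2 or more for CYP2C9 at a 5 µM dose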;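 further: 0 = sulfaphenazole-blocked wells and 1 = vehicle-only wells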
The depositor's hits bear a star; x = not tested or not shown.

SMILES	EphB4 antag	CYP2C19 inhib	CYP2C19 act	CYP2C9 inh	CYP2C9 act
O=C(Nc1sc2c(c1C(=O)NCc1cccnc1)CCCC2)c1ccco1	0	78*	0.2	95*	0.1
FC(F)Oc1ccc(NC(=S)NCc2ccccc2)cc1Cl	3	50*	0.5	-124	2.2*
CCc1nc2sc3c(c2c(=O)n1NC(=O)CCl)CCCC3	-1	20	0.8	76*	0.2
CC1CCC(NC(=O)CN2C(=O)C3CCCN3c3ncc(Cl)cc32)CC1 (stereo not drawn)	-5	38	0.6	44	0.6
COc1cc(NC(=O)COc2ccc(-n3cnnn3)cc2)c(OC)cc1Cl	-12	14	0.9	-20	1.2
CCOc1ccc(S(=O)(=O)N2CCN(c3ccc(OC)cc3)CC2)c2cccnc12	-6	17	0.8	42	0.6
CC(CN1CCCCC1)OC(=O)C1c2ccccc2Oc2ccccc21 (stereo not drawn)	0	72*	0.3	-17	1.2
COc1ccc(C(=O)Nn2c(SCC(=O)c3ccccc3)nc3ccccc3c2=O)cc1	1	-3	1	37	0.6
COCCCNC(=O)c1ccc(Cn2c(=O)c3ccccc3n(Cc3ccccc3C#N)c2=O)cc1	-1	52*	0.5	59*	0.4
CC(C)CCNC(=O)[C@@H](NC(=O)c1c(F)cccc1F)C(C)C	-6	27	0.7	18	0.8
COc1ccc(NC(=O)C(c2ccc(C)cc2)N(C)C(=O)c2cnccn2)cc1 (stereo not drawn)	x	52*	0.5	53*	0.5
CC(C)(C)OC(=O)N1CCCC1C(=O)N1CCc2ccccc21 (stereo not drawn)	9	x	x	x	x
O=C(CCCCn1c(=O)c2ccccc2n(CC(=O)Nc2ccccc2)c1=O)NCc1ccco1	-2	-3	1	46	0.5
CCOC(=O)c1[nH]c(C)c(C(=O)OCCN2C(=O)c3ccccc3C2=O)c1C	-11	67*	0.3	85*	0.2
O=C(CCSc1ccccc1)Nc1ncccn1	6	6	0.9	2	1
COc1ccc(CNc2nc3c(c(=O)n(Cc4ccc(Br)cc4)c(=O)n3C)n2C)cc1	1	48	0.5	63*	0.4
Cc1nn(C)cc1/C=N\NC(=O)c1ccc2c(c1)c(C)c(C)n2Cc1ccccc1	-6	76*	0.2	83*	0.2
O=C1c2oc3ccc(Cl)cc3c(=O)c2C(c2cccc(Br)c2)N1CCO (stereo not drawn)	-2	50*	0.5	34	0.7
CCCCC(=O)Nc1ccc(NC(=O)c2cc(OC)c(OC)c(OC)c2)cn1	4	12	0.9	24	0.8
COc1ccc(CCNC(=O)c2oc3ccc(S(=O)(=O)N4CCOCC4)cc3c2C)cc1OC	-2	33	0.7	73*	0.3
COc1ccc(C(=O)C2CCN(C(=O)c3ccco3)CC2)cc1	x	51*	0.5	24	0.8
Cn1c(CCCOc2ccc(Cl)cc2Cl)nnc1SCC(=O)Nc1nccs1	1	4	1	-32	1.3
COc1cc(/C=N/NC(=O)c2c(-c3ccccc3)noc2C)ccc1O	7	52*	0.5	77*	0.2
Cc1[nH]nc2c1C(=O)CC(C)(C)C2	-9	-2	1	1	1
CCOc1cccc2cc(C(=O)Nc3cc(C)on3)c(=O)oc12	-6	10	0.9	-24	1.2
SMILES	EphB4 antag	CYP2C19 inhib	CYP2C19 act	CYP2C9 inh	CYP2C9 act
Cc1noc(C)c1C(=O)OCC(=O)c1ccc[nH]1	5	48	0.5	85*	0.2
N=c1c(C(=O)NCc2ccc(F)cc2)cc2c(=O)n3ccccc3nc2n1CC1CCCO1 (stereo not drawn)	-10	18	0.8	20	0.8
CCC(=O)NC1(C(F)(F)F)C(=O)Nc2c1c(=O)n(C)c(=O)n2C (stereo not drawn)	x	72*	0.3	58*	0.4
O=C(NCc1nnc(SCC(=O)N2CCCC2)o1)c1c(F)cccc1Cl	1	3	1	13	0.9
CO/N=C/NC(=O)c1c(OC)ccnc1Oc1ccc(Cl)cc1	0	19	0.8	24	0.8
O=c1oc2c(CN3CCOCC3)c(O)ccc2c2ccccc12	0	2	1	-1	1
